Measured values as given in PubChem BioAssay (NCATS).
Unmarked numbers belong to inactive results. Inconclusive results are not listed. A call without a number means that no potency is given here. Calls of active or inactive are those of the source. Unless noted, calls come from the whole dose curve; as a rule, active = well fitted curve in the direction sought with a large enough effect; inconclusive = small, poorly fitted or top-dose-only effect, or another doubt; inactive = no such curve, though single readings can be large; an effect the other way counts as inactive or inconclusive.

Tests used:
[1] = target: Lysosomal acid glucosylceramidase (Homo sapiens) (UniProt P04062); experiment: Glucocerebrosidase-p2 (AID 348; in the data active = potency below about 10 µM; note: potency is the fitted concentration of half-maximal effect); details: purified GBA, blue fluorogenic substrate, 40 min
Lysosomal acid glucosylceramidase (Homo sapiens), sequence (P04062 whole entry, looked up): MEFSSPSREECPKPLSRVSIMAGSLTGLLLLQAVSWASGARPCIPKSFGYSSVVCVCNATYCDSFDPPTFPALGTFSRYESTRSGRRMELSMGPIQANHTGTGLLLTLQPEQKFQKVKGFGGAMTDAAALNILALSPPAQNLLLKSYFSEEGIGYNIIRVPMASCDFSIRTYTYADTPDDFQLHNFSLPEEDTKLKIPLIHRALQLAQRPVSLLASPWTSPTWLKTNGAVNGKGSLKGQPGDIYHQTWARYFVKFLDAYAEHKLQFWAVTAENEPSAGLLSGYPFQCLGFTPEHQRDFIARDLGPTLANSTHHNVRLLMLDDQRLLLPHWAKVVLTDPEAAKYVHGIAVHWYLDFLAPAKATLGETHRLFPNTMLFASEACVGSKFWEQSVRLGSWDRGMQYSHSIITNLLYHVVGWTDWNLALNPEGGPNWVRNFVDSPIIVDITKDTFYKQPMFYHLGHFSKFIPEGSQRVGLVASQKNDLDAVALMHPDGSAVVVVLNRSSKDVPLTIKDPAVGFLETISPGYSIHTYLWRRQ
Outline: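 Normal human glucocerebrosidase (0.2 nM) with blue fluorogenic substrate (80 uM final) in citrate/phosphate pH 5.9 with 10mM sodium taurocholate, 0.01% tween-20; 40 min RT, NaOH/glycine stop; fluorescence Ex 365/Em 440; AC50 from a titration from 0.6 nM upwards.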

[2] = AP1 Signaling Pathway (AID 357; active = well fitted curve in either direction with a large enough effect, not every such curve was filed as active); details: ME-180 AP-1-bla reporter, EGF-induced, beta-lactamase ratio, 5 h; at 7.69 µM (top of the series) unless noted
Outline: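 ME-180 cells with beta-lactamase reporter under AP-1 response element, stimulated with EC50 EGF; compounds tested in titration series, 5 h at 37 °C. CCF4 substrate added 2.5 h at room temperature; 460/530 nm emission ratio gave %activity and AC50.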

[3] = target: Cytochrome P450 1A2 (Homo sapiens) (UniProt P05177); experiment: p450-cyp1a2 (AID 410; calls by dose curve; note: potency is the fitted concentration of half-maximal effect)
Cytochrome P450 1A2 (Homo sapiens), sequence (P05177 whole entry, looked up): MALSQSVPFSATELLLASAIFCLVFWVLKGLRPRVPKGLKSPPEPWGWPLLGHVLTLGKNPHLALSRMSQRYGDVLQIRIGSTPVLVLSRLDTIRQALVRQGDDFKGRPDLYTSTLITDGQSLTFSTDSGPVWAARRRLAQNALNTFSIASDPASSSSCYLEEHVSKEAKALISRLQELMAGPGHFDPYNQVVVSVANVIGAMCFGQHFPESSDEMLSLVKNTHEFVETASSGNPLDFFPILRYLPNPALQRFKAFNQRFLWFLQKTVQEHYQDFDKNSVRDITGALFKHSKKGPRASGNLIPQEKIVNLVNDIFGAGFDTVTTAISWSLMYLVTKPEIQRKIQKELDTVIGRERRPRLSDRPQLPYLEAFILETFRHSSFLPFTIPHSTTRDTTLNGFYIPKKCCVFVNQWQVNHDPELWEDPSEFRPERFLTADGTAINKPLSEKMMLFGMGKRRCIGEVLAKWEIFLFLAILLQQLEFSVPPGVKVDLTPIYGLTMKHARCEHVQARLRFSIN
Outline: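 20nM CYP1A2, 100uM Luciferin-ME (=Km), 100mM KPO4; cpd 10 min RT; +NADPH regen, 60 min RT; stop/detect 20 min; luminescence. Normalized to furafylline 57 uM = full inhibition.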

[4] = NFAT Signaling Pathway (AID 444; active = well fitted curve in either direction with a large enough effect, not every such curve was filed as active;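 note: carbachol stimulus at about its EC50 of 1 µM final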); details: Jurkat NFAT-bla M1, carbachol, beta-lactamase ratio, 5 h; at 7.69 µM (top of the series) unless noted
Outline: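 Read-out: CCF4 FRET ratio (460 nm/530 nm) after 1 h RT dye loading, used for %activity and AC50 from titration series. Cells: Jurkat NFAT-β-lactamase/M1 line, treated with compound plus 1 uM carbachol for 5 h, 37 °C.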

[5] = Stat Signaling Pathway (AID 446; active = well fitted curve in either direction with a large enough effect, not every such curve was filed as active;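 note: ME-180 cervical cancer cells given 40 pM IL-6 alongside compound; SIE-controlled beta-lactamase reporter measured as 460/530 nm FRET emission ratio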); details: ME-180 (cervical carcinoma) SIE beta-lactamase reporter, IL-6 stimulated, 5 h; at 7.69 µM (top of the series) unless noted
Outline: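 Emission at 460 and 530 nm (excitation 405 nm) reports SIE-controlled beta-lactamase in ME-180 cells. Cells received compound with 40 pM IL-6 for 5 hrs at 37 C; data scaled between 300 pM IL-6 and 125 nM JAK-inhibitor controls.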

[6] = target: Glucocorticoid receptor (Homo sapiens) (UniProt P04150); experiment: GR-GFP Redistribution (AID 450;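 active = compounds whose dose series gives a full or clear partial fitted curve of increased nuclear translocation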; note: potency is the fitted concentration of half-maximal effect); details: U2OS GR-GFP nuclear translocation, laser cytometry, 2 h
[7] = target: Glucocorticoid receptor (Homo sapiens) (UniProt P04150); experiment: GR-EFC Redistribution (AID 451; calls by dose curve; note: potency is the fitted concentration of half-maximal effect); details: CHO-K1 GR-EFC translocation, beta-gal luminescence, 2 h
Outline: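 Translocation of GR-ED fusion to nuclear EA restores b-gal, read by luminescence after 1 h room-temperature detection. Engineered CHO-K1 biosensor cells, 1,000/well, exposed 2 h at 37 C to titrations up to 46 uM final.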

[8] = target: Mitogen-activated protein kinase 10 (Mus musculus) (UniProt Q61831); experiment: JNK3 AlphaScreen Assay (AID 530; active = well fitted curve in either direction with a large enough effect, not every such curve was filed as active;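 note: kinase came from lysate of stimulated human HepG2 cells; signal reports phosphorylation of biotinylated GST-cJun 1-79 at Ser73 with 10 µM ATP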)
Outline: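 Kinase buffer: 20 mM Tris-HCl pH 7.6, 10 mM MgCl2, 1 mM DTT, 0.1 mM Na3VO4, 0.01% Tween-20; ATP 10 uM. Substrate biotin-GST-cJun(1-79), enzyme from activated HepG2 lysates. Detection by Ser73 phospho-antibody AlphaScreen.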

[9] = target: Cytochrome P450 3A4 (Homo sapiens) (UniProt P08684); experiment: qHTS Assay for Activators of Cytochrome P450 3A4 (AID 885); note: nearly all actives have a fitted effect of over 65% in size
Outline: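 Activators are scored by enhanced luminescence from CYP3A4 conversion of luciferin-PPXE (25uM, equal to KM) to luciferin, after 60 min at RT with an NADPH-regenerating system.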

[10] = Primary qHTS for small molecule stabilizers of the endoplasmic reticulum resident proteome: Secreted ER Calcium Modulated Protein (SERCaMP) assay (AID 1508630)
Outline: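 The SH-SY5Y reporter protocol was run at 3 concentrations up to 38.3 uM (primary) or 11 concentrations (follow-up): 16 h compound, 100 nM thapsigargin for 4 h, then extracellular luciferase luminescence.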

[11] = target: Rap guanine nucleotide exchange factor 3 (Homo sapiens) (UniProt O95398); experiment: Confirmatory qHTS for antagonist of cAMP-regulated guanine nucleotide exchange factor 3 (EPAC1) (AID 1645880); note: nearly all actives have a fitted effect of over 55% in size
Rap guanine nucleotide exchange factor 3 (Homo sapiens), sequence (O95398 whole entry, looked up): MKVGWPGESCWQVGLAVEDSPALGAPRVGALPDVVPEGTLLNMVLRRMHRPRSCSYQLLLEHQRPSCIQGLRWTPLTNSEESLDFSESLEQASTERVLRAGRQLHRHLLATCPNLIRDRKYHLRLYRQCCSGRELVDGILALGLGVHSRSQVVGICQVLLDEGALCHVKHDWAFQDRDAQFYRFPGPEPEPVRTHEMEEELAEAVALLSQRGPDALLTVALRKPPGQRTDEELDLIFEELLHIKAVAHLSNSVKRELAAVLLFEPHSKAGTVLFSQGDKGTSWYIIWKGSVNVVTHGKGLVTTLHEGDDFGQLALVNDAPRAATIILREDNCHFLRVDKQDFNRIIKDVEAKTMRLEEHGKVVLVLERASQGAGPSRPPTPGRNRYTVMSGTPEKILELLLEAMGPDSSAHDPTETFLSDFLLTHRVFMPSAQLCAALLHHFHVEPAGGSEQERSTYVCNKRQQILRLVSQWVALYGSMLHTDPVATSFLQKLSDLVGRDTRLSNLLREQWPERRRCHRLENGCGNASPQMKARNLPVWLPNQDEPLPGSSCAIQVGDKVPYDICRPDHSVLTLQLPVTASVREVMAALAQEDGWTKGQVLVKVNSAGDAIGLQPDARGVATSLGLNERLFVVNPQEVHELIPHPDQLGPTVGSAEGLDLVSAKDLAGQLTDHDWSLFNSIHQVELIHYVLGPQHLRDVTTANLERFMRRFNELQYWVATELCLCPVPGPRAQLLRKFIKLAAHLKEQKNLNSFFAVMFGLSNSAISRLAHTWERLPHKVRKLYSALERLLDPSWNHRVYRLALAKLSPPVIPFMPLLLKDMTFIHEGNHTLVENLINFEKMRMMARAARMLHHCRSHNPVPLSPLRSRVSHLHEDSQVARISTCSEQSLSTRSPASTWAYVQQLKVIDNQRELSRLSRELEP
Outline: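 Released BODIPY-GDP fluoresces less than Rap1-bound BODIPY-GDP; the signal is followed at 480/540 nm at 5-min intervals over 30 min, after 5 min at room temperature. Reactions contain 100 nM EPAC1, 250 nM RAP1B-BODIPY-GDP and 50 uM GDP; results are normalized to ATA and DMSO.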

[12] = target: Rap guanine nucleotide exchange factor 3 (Homo sapiens) (UniProt O95398); experiment: Confirmatory qHTS for agonist of cAMP-regulated guanine nucleotide exchange factor 3 (EPAC1) (AID 1645881);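 note: EPAC1 catalysed release of BODIPY-GDP from Rap1B seen as fluorescence loss; nearly all actives have a fitted effect of over 75% in size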
[13] = target: Rap guanine nucleotide exchange factor 4 (Homo sapiens) (UniProt Q8WZA2); experiment: Confirmatory qHTS for agonist of cAMP-regulated guanine nucleotide exchange factor 4 (EPAC2) (AID 1645884);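 note: nucleotide exchange releases bodipy-GDP from Rap1 and this lowers its fluorescence; nearly all actives have a fitted effect of over 65% in size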
Rap guanine nucleotide exchange factor 4 (Homo sapiens), sequence (Q8WZA2 whole entry, looked up): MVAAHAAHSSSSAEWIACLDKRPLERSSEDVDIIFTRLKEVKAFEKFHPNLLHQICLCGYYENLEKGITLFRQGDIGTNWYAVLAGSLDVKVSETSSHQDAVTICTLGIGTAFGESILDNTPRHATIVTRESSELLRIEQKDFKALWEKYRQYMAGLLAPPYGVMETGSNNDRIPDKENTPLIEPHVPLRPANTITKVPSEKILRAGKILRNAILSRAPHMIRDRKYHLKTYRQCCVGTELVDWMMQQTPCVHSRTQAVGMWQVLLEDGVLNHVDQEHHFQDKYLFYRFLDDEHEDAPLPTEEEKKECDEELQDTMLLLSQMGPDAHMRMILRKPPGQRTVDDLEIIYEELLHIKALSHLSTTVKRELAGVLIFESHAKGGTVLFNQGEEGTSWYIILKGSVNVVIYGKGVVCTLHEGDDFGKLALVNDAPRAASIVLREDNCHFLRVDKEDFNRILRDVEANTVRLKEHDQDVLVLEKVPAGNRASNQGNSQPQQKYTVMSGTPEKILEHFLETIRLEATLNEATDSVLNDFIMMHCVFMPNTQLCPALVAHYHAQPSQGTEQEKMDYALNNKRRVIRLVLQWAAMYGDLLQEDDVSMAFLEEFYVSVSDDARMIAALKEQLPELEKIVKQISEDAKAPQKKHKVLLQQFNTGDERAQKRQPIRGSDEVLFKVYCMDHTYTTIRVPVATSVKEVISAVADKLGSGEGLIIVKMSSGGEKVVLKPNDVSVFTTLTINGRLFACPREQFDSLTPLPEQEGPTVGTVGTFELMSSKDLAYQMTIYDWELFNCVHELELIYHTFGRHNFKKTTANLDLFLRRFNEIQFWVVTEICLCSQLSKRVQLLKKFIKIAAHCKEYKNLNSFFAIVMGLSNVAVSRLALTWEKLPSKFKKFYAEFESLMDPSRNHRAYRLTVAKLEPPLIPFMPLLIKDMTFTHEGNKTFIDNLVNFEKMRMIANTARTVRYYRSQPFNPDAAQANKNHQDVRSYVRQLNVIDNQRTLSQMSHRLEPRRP

[14] = target: 3',5'-cyclic-AMP phosphodiesterase 4B (Homo sapiens) (UniProt Q07343); experiment: qHTS Assay for Inhibitors of PDE-IV (AID 607; active = well fitted activation curve with a large enough effect in the main read-out, with a control signal flat, not every such curve was filed as active)
3',5'-cyclic-AMP phosphodiesterase 4B (Homo sapiens), sequence (Q07343 whole entry, looked up): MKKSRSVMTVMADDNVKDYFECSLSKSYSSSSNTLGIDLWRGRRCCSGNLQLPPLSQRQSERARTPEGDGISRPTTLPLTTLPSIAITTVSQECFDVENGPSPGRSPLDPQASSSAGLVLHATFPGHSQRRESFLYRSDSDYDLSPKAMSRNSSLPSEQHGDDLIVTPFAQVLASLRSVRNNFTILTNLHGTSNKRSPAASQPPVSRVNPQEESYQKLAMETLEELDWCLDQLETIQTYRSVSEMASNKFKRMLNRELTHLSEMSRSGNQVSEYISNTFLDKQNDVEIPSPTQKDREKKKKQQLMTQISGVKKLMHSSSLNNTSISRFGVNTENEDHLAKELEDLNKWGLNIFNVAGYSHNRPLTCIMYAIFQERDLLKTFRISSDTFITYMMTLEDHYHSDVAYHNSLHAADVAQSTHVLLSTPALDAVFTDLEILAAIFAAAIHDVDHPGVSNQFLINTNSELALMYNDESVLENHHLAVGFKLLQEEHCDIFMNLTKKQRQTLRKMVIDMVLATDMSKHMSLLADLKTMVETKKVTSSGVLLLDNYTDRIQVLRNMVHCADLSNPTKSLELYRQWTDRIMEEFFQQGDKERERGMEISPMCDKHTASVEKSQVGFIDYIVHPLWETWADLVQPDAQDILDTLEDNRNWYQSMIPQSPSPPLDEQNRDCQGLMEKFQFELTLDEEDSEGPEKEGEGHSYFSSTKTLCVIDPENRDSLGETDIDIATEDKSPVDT
Outline: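 The readout is membrane depolarisation from a cAMP-sensing CNG channel, detected with a potential dye at ex 535/em 590. Cells were HEK293-derived (endogenous PDE-IV) at 1000 cells/well, titrated up to 22.9 uM final.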

[15] = target: Dual specificity protein kinase CLK4 (Homo sapiens) (UniProt Q9HAZ1); experiment: qHTS Assay for Inhibitors of CDC-like Kinase 4 (Kinase-Glo Assay) (AID 1770); note: nearly all actives have a fitted effect of over 65% in size; note: potency is the fitted concentration of half-maximal effect
Dual specificity protein kinase CLK4 (Homo sapiens), sequence (Q9HAZ1 whole entry, looked up): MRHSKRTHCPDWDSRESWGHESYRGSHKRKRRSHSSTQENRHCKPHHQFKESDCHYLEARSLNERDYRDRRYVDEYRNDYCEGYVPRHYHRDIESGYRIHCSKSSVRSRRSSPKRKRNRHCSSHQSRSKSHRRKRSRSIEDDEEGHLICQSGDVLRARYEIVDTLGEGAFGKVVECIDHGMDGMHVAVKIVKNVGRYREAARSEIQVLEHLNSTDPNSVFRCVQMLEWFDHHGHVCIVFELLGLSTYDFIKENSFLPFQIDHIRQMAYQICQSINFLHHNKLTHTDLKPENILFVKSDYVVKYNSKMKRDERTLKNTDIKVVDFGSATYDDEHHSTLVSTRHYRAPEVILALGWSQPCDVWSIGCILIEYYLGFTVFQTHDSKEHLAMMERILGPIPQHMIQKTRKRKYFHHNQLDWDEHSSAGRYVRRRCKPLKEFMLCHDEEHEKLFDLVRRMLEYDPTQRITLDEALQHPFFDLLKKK
Outline: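 Recombinant human Clk4 (25 nM) phosphorylated RS repeat peptide (100 uM) with 1 uM ATP in Tris pH 7.5/MgCl2/EGTA/DTT/Triton buffer for 4.5 h at room temperature. Residual ATP was quantified by Kinase-Glo luciferase luminescence.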

[16] = target: Dual specificity protein kinase CLK4 (Homo sapiens) (UniProt Q9HAZ1); experiment: qHTS Assay for Inhibitors of CDC-like Kinase 4 (ADP-Glo Assay) (AID 1771); note: nearly all actives have a fitted effect of over 70% in size; note: potency is the fitted concentration of half-maximal effect
Outline: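 25 nM Clk4, 100 uM RS peptide, 1 uM ATP (final); 2 mM MgCl2, 0.5 mM EGTA, 2.5 mM DTT, 0.01% Triton X-100; 1 hr RT. ADP-Glo readout: ATP depletion 45 min, conversion/luciferase 30 min, luminescence.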

[17] = target: Dual specificity protein kinase CLK4 (Homo sapiens) (UniProt Q9HAZ1); experiment: qHTS Assay for Inhibitors of CDC-like Kinase 4 (ADP-FP Assay) (AID 1795); note: nearly all actives have a fitted effect of over 60% in size; note: potency is the fitted concentration of half-maximal effect
Outline: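 Recombinant human Clk4 (6.25 nM) phosphorylated RS repeat peptide (100 uM) with 1 uM ATP in Tris pH 7.5/MgCl2/EGTA/DTT/Triton buffer for one hour. ADP was quantified by Transcreener competitive fluorescence polarization against an ADP calibration curve.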

[18] = target: Ubiquitin carboxyl-terminal hydrolase 1 (Homo sapiens) (UniProt O94782); experiment: Inhibitors of USP1/UAF1: Pilot qHTS (AID 504865);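 note: rhodamine fluorescence freed from ubiquitin-rhodamine substrate followed over time; top concentration of the series differs between compounds; nearly all actives have a fitted effect of over 35% in size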
Ubiquitin carboxyl-terminal hydrolase 1 (Homo sapiens), sequence (O94782 whole entry, looked up): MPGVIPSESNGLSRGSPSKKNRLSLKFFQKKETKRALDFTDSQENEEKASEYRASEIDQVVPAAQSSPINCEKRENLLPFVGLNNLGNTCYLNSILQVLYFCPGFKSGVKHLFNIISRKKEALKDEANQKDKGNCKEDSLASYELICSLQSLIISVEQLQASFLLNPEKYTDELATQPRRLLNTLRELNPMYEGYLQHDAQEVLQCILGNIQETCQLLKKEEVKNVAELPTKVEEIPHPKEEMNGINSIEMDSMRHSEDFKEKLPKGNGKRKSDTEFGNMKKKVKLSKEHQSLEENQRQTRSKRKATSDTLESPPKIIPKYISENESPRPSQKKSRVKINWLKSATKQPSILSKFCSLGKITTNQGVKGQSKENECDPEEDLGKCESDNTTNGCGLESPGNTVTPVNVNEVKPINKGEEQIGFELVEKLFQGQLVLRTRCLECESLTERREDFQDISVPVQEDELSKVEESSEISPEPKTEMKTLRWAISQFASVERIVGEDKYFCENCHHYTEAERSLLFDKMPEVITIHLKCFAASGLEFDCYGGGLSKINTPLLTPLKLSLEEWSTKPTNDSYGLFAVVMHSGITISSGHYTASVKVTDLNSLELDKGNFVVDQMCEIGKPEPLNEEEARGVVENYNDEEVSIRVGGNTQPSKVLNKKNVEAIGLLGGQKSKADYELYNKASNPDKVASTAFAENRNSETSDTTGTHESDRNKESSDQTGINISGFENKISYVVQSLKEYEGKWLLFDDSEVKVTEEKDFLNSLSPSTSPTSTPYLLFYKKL
Outline: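 USP1/UAF1 complex (1nM) preincubated with compound 15 min at room temperature, then Ub-Rho substrate (150nM final) added. Fluorescence read kinetically at 480/540 nm, 6 reads every 60 seconds. Buffer: 50mM HEPES pH 7.8, 0.5mM EDTA, 0.1 mg/ml BSA, 1mM TCEP, 0.01% Tween-20.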

[19] = target: Rap guanine nucleotide exchange factor 4 (Homo sapiens) (UniProt Q8WZA2); experiment: Confirmatory qHTS for antagonist of cAMP-regulated guanine nucleotide exchange factor 4 (EPAC2) (AID 1645885); note: nearly all actives have a fitted effect of over 25% in size
[20] = target: Cytochrome P450 3A4 (Homo sapiens) (UniProt P08684); experiment: qHTS Assay for Inhibitors and Substrates of Cytochrome P450 3A4 (AID 884); note: nearly all actives have a fitted effect of over 50% in size; note: potency is the fitted concentration of half-maximal effect
Outline: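 Luminescent readout of luciferin produced by CYP3A4 (20 nM) dealkylation of Luciferin-PPXE, 25 uM (its KM). NADPH-driven reaction ran 60 min at RT after 10 min compound preincubation; data scaled to 57 uM ketoconazole as 100% inhibition.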

| Compound | Potency [1] | activity change, negative = inhibition [2] | Potency [3] | activity change, negative = inhibition [4] | activity, negative = inhibition [5] | Potency [6] | Potency [7] | Potency [8] | Potency [9] | outcome [10] | Potency [11] | Potency [12] | Potency [13] | Potency [14] | Potency [15] | Potency [16] | Potency [17] | Potency [18] | Potency [19] | Potency [20] |
| --- | --- | --- | --- | --- | --- | --- | --- | --- | --- | --- | --- | --- | --- | --- | --- | --- | --- | --- | --- | --- |
| O=c1c(-c2ccc(F)c(F)c2)nc2cncnc2n1Cc1ccccc1Cl | > 11.4 µM | 4.57% | 5.01 µM (active) | -7.38% | 9.03% | > 9.22 µM | > 46 µM | inactive | inactive | inactive | inactive | inactive | inactive | – | – | – | – | – | – | – |
| COc1ccc2[nH]cc(CCNc3nc(-c4cccc(C#N)c4)nc4ccccc34)c2c1 | – | – | – | – | – | > 46 µM | – | inactive | – | inactive | inactive | inactive | inactive | inactive | 22.4 µM (active) | 28.2 µM (active) | inactive | inactive | inactive | – |
| Cn1cccc1C(=O)N1CCC2(CC1)CN(c1cccc(-c3ccccc3)c1)C2 | > 11.4 µM | -14% | 25.1 µM (active) | -2.77% | -13.7% | – | > 46 µM | – | – | inactive | inactive | inactive | inactive | inactive | – | – | – | – | – | inactive |
| COc1cc(/C=C\c2ccc(OC)cc2OC)cc(OC)c1 | – | – | 0.794 µM (active) | – | – | > 46 µM | > 46 µM | – | inactive | inactive | inactive | inactive | inactive | inactive | – | – | – | – | – | – |
| COCCn1c(=O)c(-c2cc(F)cc(F)c2)nc2cnc(Nc3cccc(OC)c3)nc21 | > 11.4 µM | -16% | 2.51 µM (active) | -16.5% | -3.85% | > 9.22 µM | > 46 µM | inactive | inactive | inactive | inactive | inactive | – | inactive | – | – | – | – | inactive | 7.94 µM (active) |
| O=c1c(-c2cccs2)nc2cnc(Nc3ccccc3)nc2n1C[C@H]1CCCO1 | – | -12.9% | 2.51 µM (active) | -16.9% | 22.1% | > 9.22 µM | > 46 µM | inactive | inactive | inactive | inactive | inactive | – | – | inactive | – | inactive | inactive | inactive | – |
| Cn1cccc1C(=O)N1CCC2(CCCN(c3cccc(-c4ccccc4)c3)C2)CC1 | > 11.4 µM | – | 15.8 µM (active) | -13.3% | 2.34% | – | > 46 µM | – | inactive | inactive | inactive | inactive | inactive | – | – | – | – | – | inactive | – |
| CN(C)c1ncc2nc(-c3cc(F)cc(F)c3)c(=O)n(Cc3cccs3)c2n1 | > 11.4 µM | – | 1.58 µM (active) | 110% [activator] (active) | 190% [activator] (active) | > 9.22 µM | > 46 µM | – | inactive | inactive | inactive | inactive | inactive | inactive | – | – | – | – | inactive | – |
| N#CCCn1c(=O)c(-c2cccs2)nc2cnc(N3CCOCC3)nc21 | > 11.4 µM | 3.31% | – | -28.6% | 17.9% | > 9.22 µM | > 46 µM | inactive | – | inactive | inactive | inactive | inactive | inactive | inactive | inactive | inactive | – | inactive | – |
| COc1ccc(CNc2ncnc3ccc(-c4c(C)noc4C)cc23)c(OC)c1 | > 11.4 µM | – | 15.8 µM (active) | – | – | > 46 µM | > 46 µM | inactive | inactive | inactive | inactive | inactive | inactive | – | 10 µM (active) | 15.8 µM (active) | inactive | inactive | inactive | 3.16 µM (active) |
| COc1cccc(Nc2ncc3ncc(=O)n(Cc4cccs4)c3n2)c1 | > 11.4 µM | – | 1.58 µM (active) | – | – | > 9.22 µM | > 46 µM | inactive | – | inactive | inactive | inactive | inactive | – | 0.708 µM (active) | 0.794 µM (active) | 0.501 µM (active) | inactive | – | – |
| OC[C@H]1O[C@@H](n2cnc3c(NCc4ccco4)ncnc32)[C@H](O)[C@@H]1O | – | – | – | – | – | – | – | – | – | inactive | – | – | – | – | – | – | – | – | – | inactive |
| Cn1c(=O)c(CCc2ccccc2)nc2cnc(Oc3ccccc3)nc21 | > 11.4 µM | -15.2% | – | -7.88% | -2.24% | > 9.22 µM | > 46 µM | inactive | – | inactive | inactive | inactive | inactive | inactive | – | – | – | – | inactive | – |
| COc1cccc(Nc2ncc3nc(-c4cn(C)c5ccccc45)c(=O)n(C[C@H]4CCCO4)c3n2)c1 | > 11.4 µM | -25.8% | – | -1.76% | 8.32% | > 9.22 µM | > 46 µM | inactive | – | inactive | inactive | inactive | inactive | inactive | inactive | inactive | inactive | – | inactive | – |
